Laboratory results taken from PubChem BioAssay AID1654 (Sanford-Burnham Center for Chemical Genomics, 2009).
In all, about 290,000 compounds went through this assay and about 1,500 (0.52%) were called active. The full list was thinned out, with actives kept by preference. Values without a mark were called inactive. Rule as the data show it: active = inhibition above about 50%; inactive = the rest.

Molecular target: Dual specificity protein phosphatase 3 (Homo sapiens) (UniProt P51452)
Experiment: VHR1 phosphatase inhibitors, primary screen, biochemical, absorbance, uHTS (AID 1654)
Details: recombinant VHR phosphatase, pNPP absorbance, at 13.3 µM, stronger effect = higher value

Sequence of Dual specificity protein phosphatase 3 (Homo sapiens) (P51452 whole entry, looked up): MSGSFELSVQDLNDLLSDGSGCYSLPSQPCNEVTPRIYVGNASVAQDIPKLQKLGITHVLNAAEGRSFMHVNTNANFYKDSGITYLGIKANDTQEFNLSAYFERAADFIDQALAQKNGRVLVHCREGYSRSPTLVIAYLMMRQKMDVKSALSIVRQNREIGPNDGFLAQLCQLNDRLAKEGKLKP

Row | SMILES | inhibition
1 | Cc1ccc(CS(=O)(=O)CCC(=O)NC2CC2)cc1 | 9.9%
2 | Cc1ccc(NC(=S)N(Cc2ccco2)C(C)c2cccs2)cc1 (stereo unspecified) | 20.7%
3 | CCOc1cc(/C=C2\C(=N)N3N=C(C)SC3=NC2=O)ccc1OCCOc1ccccc1 | 17.9%
4 | Cc1ccc(-n2[nH]c(C)c(/C=N/N3C(=O)c4cccc5cccc(c45)C3=O)c2=O)cc1 | 20.9%
5 | Cn1c(SCC(=O)NC2CCCCC2)nnc1-c1ccc(N)cc1 | 15.8%
6 | CCOc1c(Br)cc(/C=C2\C(=O)N(CCC#N)N=C2C)cc1OC | 0.9%
7 | Cc1ccc(-c2ccnc3[nH]n(-c4ccccc4)c(=O)c23)cc1 | 60% (active)
8 | O=C(c1ccc(Cl)cc1)n1cnc2ccccc21 | 4.1%
9 | O=C(O)C(NS(=O)(=O)c1cccc2nsnc12)c1ccccc1 (stereo unspecified) | 13.3%
10 | COc1cc(NC(=S)N2CCCC(C)C2)c(OC)cc1Cl (stereo unspecified) | 10.6%
11 | O=C(NCCOc1cccnc1)c1ccc(OC2CCN(Cc3ccccn3)CC2)cc1 | 18.5%
12 | NNC(=O)c1nnn(-c2nonc2N)c1CN1CCCC1 | 52.8% (active)
13 | N#Cc1c(-c2ccccc2)nc(SCc2ccc([N+](=O)[O-])cc2)[nH]c1=O | 4.1%
14 | CC1CCN(C(=O)c2ccc(S(=O)(=O)Cc3cc(F)ccc3F)c([N+](=O)[O-])c2)CC1 | 4.1%
15 | CSc1ncccc1C(=O)OCc1ccc(Br)cc1 | 58.3% (active)
16 | CCN1CCN(C2CCCCC2NS(=O)(=O)c2ccc(Cl)cc2)CC1 (stereo unspecified) | 11.4%
17 | CCC(C)c1ccccc1NC(=O)CN(C)CC(=O)Nc1ccccc1SC (stereo unspecified) | -2.9%
18 | Cc1c(CCC(=O)O)c(=O)oc2cc(OCc3ccc(Br)cc3)ccc12 | 2.4%
19 | O=c1c2c(-c3ccccc3)ccnc2[nH]n1-c1ccccc1 | 55.5% (active)
20 | CCOCCCNCc1ccc(OCc2ccc(F)cc2)c(OC)c1 | 23.4%
21 | C/C(=N/O)c1ccc(N2C(=O)C3C4C=CC(C3C2=O)C2C3C(=O)N(c5ccc(/C(C)=N/O)cc5)C(=O)C3C42)cc1 (stereo unspecified) | -7.1%
22 | CSc1ccccc1-c1nnc(-c2ccc(Cl)cc2)o1 | 25.3%
23 | Cc1c(C(=O)NC(C)C2CC3CCC2C3)cccc1[N+](=O)[O-] (stereo unspecified) | 54.4% (active)
24 | CCc1ccc(CNC(=O)C2CCN(c3nnc(C)c4c(C)n(-c5ccc(C)cc5)nc34)CC2)cc1 | -20.3%
25 | CCOc1cc(C)ccc1OCc1nnc(SCC(=O)Nc2cccc(C(=O)O)c2)n1-c1ccccc1 | -8.4%
26 | COc1ccc(CN(C)C(=O)c2cc(-c3ccc(C)cc3C)nc3ccccc23)c(OC)c1OC | -8.1%

Row | SMILES | inhibition
27 | CC(=O)c1ccc(NC(=O)CCc2nnc3ccc(NCc4ccco4)nn23)cc1 | -9.1%
28 | CCOc1ncccc1C(=O)N(C)CC(=O)Nc1ccc(F)cc1 | 59.9% (active)
29 | COc1ccccc1N1CCC(N2CCN(CC(C)(C)C)C(CCO)C2)CC1 (stereo unspecified) | 59.1% (active)
30 | CCn1nnnc1SCC(=O)c1ccc(C)cc1C | 8.9%
31 | CC(=O)N1CCCc2cc(S(=O)(=O)N3CCCC(C(=O)NCc4ccc(Cl)cc4)C3)ccc21 (stereo unspecified) | 5.3%
32 | Cc1cccc(N2CCN(C(C)C(=O)N3CCc4ccccc43)CC2)c1C (stereo unspecified) | 52.9% (active)
33 | COc1cccc(C(=O)Nc2nnc(S(=O)(=O)N3CCCCC3)s2)c1 | 9.5%
34 | CC(=O)N1c2ccc(S(=O)(=O)N3CCCC(C(=O)NCc4ccc(Cl)cc4)C3)cc2CC1C (stereo unspecified) | 52.7% (active)
35 | O=C(O)C1=NN(c2c(F)c(F)cc(F)c2F)C(=O)CC1 | -11.9%
36 | CCN(CC)CCNC(=O)Cn1cnc2sc(C)c(S(=O)(=O)N3CCOCC3)c2c1=O | 57.3% (active)
37 | CCCCCn1c(=O)[nH]c2cc(C(=O)NCCCN3CCCCC3C)ccc2c1=O (stereo unspecified) | 22.4%
38 | C=CCN1C(=NC(=O)COc2ccccc2)SC2CS(=O)(=O)CC21 (stereo unspecified) | 19%
39 | CC1(C)C2CCC1(CS(=O)(=O)NCCc1c[nH]c3ccccc13)C(=O)C2 (stereo unspecified) | -8.1%
40 | COc1ccc(N2CCN(C(C)=C3C(=O)c4ccccc4C3=O)CC2)cc1 | 30.2%
41 | COc1ccc(N2CCN(C(=O)c3ccc(N4CCCCS4(=O)=O)cc3)CC2)cc1 | 21.1%
42 | COC(=O)C1(CCSC)NC(c2ccc(OC)cc2OC)C2C(=O)N(c3cccc(C(C)=O)c3)C(=O)C21 (stereo unspecified) | 4.9%
43 | CCc1ccc(N2CC(C(=O)Nc3ccc(S(=O)(=O)Nc4nccs4)cc3)CC2=O)cc1 (stereo unspecified) | -2.6%
44 | COc1cccc(NC(=O)C2C(c3ccccc3)C2(Cl)Cl)c1 (stereo unspecified) | -7.8%
45 | CN(C(=O)COC(=O)CNC(=O)C12CC3CC(CC(C3)C1)C2)c1ccccc1 | 14.5%
46 | COc1ccc(NC(=O)Cn2c(-c3ccc(OC)cc3)cn(-c3ccc(C)cc3)c2=O)cc1 | 6.2%
47 | CCOc1ccc(CCNC(=O)CCc2nnc3ccc(N4CCCC4)nn23)cc1OCC | 21.2%
48 | Cc1c(CCC(=O)O)c(=O)oc2cc3occ(-c4ccccc4)c3cc12 | -4.9%
49 | CCOc1ccc(CN2CCN(CCCc3ccccc3)C(CCO)C2)cc1 (stereo unspecified) | 8.1%
50 | CCOc1ccccc1CN1CCN(C2CCC2)CC1CCO (stereo unspecified) | 6.5%
51 | CN(C)CCN(C(=O)C1=COCCO1)c1nc2ccc(Cl)cc2s1 | 17.5%
